Source: ChEMBL document CHEMBL3433997, “St. Jude Leishmania screening dataset” (2016)

Experiments:
Format in all cases: functional
[1] = target: Solute carrier family 2, facilitated glucose transporter member 1 (Homo sapiens) (UniProt P11166); test: ST_JUDE_LEISH: Cytotoxicity at 2uM final concentration against transgenic Leishmania Mexicana promastigotes LmGLUT1 that are glucose transport deficient and complemented with the human glucose transporter GLUT1. Activity is measured by DNA content using SYBR green in vitro
Chain of Solute carrier family 2, facilitated glucose transporter member 1 (Homo sapiens) (P11166 whole entry): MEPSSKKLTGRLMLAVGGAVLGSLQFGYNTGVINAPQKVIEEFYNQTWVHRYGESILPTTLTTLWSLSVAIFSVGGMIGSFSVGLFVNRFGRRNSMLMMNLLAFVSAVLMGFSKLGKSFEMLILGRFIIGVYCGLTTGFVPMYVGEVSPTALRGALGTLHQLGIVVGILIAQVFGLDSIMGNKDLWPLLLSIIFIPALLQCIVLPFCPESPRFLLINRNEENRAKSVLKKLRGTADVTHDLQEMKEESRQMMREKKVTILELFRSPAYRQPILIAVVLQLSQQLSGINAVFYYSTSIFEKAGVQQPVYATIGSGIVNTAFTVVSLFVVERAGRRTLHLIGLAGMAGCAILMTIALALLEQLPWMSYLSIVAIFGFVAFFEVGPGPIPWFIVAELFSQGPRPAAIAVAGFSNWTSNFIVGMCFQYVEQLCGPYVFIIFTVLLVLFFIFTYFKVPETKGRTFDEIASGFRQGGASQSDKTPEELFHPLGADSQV

[2] = target: Hexose transporter 1 (Plasmodium falciparum) (UniProt O97467); test: ST_JUDE_LEISH: Cytotoxicity at 2uM final concentration against transgenic Leishmania Mexicana promastigotes LmPfHT that are glucose transport deficient and complemented with the Plasmodium falciparum hexose transporter. Activity is measured by DNA content using SYBR green in vitro
[3] = target: Glucose transporter (Leishmania mexicana) (UniProt O61059); test: ST_JUDE_LEISH: Cytotoxicity at 2uM final concentration against transgenic Leishmania Mexicana promastigotes LmGT2 that are glucose transport deficient and complemented with the L. Mexicana glucose transporter 2. Activity is measured by DNA content using SYBR green in vitro

SMILES	inhibition [1] [%]	inhibition [2] [%]	inhibition [3] [%]
CCS[C@@H]1O[C@H](COC(=O)c2ccccc2)[C@H](OC(=O)c2ccccc2)[C@H](OC(=O)c2ccccc2)[C@H]1OC(=O)c1ccccc1	1.02	4.06	2.02
Cc1ccc(N2CCc3c(-c4cc5cccnc5nc4C)cc(C)nc32)c(Cl)c1	4.06	6.18	3.42
CS(=O)(=O)c1ccccc1CNC(=O)c1cccc(-c2ccc(-c3nc4cc(C(F)(F)F)ccc4[nH]3)cc2)c1	2.38	1.77	0.15
Cc1nc(SCC(=O)N2CCCC2=O)c2c(C)c(C)sc2n1	8.94	8.95	6.78
CCN(CC)/C(=N/C(=N)NCc1ccc(Cl)cc1Cl)NCCCCCCN/C(=N\C(=N)NCc1ccc(Cl)cc1Cl)N(CC)CC	1.61	1.69	1.51
